# PLK1 PBD inh: qHTS for Inhibitors of PLK1-PDB (polo-like kinase 1 - polo-box domain): Primary Screen; Serine/threonine-protein kinase PLK1 (Homo sapiens), P53350; Plk1 PBD binding of FITC phosphopeptide, fluorescence polarization; Potency, µM, inactives show max response, negative = inhibition, usual class: inhibitors; 360,000 compounds, 2.8% hits; AID 720504, 2013; also: potency is read from the fitted curve at half-maximal effect; series mostly up to about 57 µM; % is scaled to controls: 0 for no effect and ±100 for the full control effect; nearly all actives have a fitted effect of over 65% in size
# G9a inh: qHTS Assay for Inhibitors of Histone Lysine Methyltransferase G9a; Histone-lysine N-methyltransferase EHMT2 (Homo sapiens), Q96KQ7; G9a H3K9 monomethylation, AlphaScreen, 2 h; Potency, µM (titrated, usually from 102 µM), without a hit: at the top dose activity, negative = inhibition, actives largely listed as inhibitors; 350,000 compounds, 8.8% hits; also: potency is read from the fitted curve at half-maximal effect; % is scaled to controls: 0 for no effect and ±100 for the full control effect; nearly all actives have a fitted effect of over 75% in size
# Target sequence (Q96KQ7 913-1193 limits assumed): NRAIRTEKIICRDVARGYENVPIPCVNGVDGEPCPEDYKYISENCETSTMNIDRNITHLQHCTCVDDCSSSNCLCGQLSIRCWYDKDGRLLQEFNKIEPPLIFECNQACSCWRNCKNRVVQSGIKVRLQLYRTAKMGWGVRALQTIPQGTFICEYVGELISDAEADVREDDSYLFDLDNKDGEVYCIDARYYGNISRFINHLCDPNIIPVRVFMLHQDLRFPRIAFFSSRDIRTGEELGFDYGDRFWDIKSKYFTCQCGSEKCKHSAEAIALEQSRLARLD
#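 Signal arises when biotinylated H3K9 peptide, once monomethylated, bridges streptavidin donor and antibody-captured acceptor beads. Enzyme at 20 nM was preincubated 15 min with test compounds; peptide 500 nM and SAM 20 uM then reacted for 2 h.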
# HP1b binding inh: HTS for Inhibitors of HP1-beta Chromodomain Interactions with Methylated Histone Tails. AlphaScreen HP1-beta / biotin-H3K9me3 peptide binding. Chromobox protein homolog 1 (Homo sapiens), P83916. 390,000 compounds, 0.56% hits. Potency, µM (top dose mostly 114 µM), without a hit: at the top dose activity change, negative = inhibition, usual class: inhibitors; also: potency is read from the fitted curve at half-maximal effect; nearly all actives have a fitted effect of over 70% in size
# Target sequence (P83916 whole entry, looked up): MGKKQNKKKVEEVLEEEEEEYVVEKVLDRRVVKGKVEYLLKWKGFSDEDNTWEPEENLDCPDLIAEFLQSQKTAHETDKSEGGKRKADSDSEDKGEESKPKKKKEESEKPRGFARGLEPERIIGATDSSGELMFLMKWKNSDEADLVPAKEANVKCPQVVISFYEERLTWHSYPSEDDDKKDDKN
#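 Compound inhibition of the preformed complex between 50 nM HP1-beta and 50 nM biotinylated H3K9me3 peptide was read by AlphaScreen. Buffer was PBS pH 7.4 with 0.01% Tween-20. Incubations ran 30 min at room temperature, with 10 ug/mL donor/acceptor beads.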
# JMJD2A Tudor: qHTS Assay for Inhibitors of JMJD2A-Tudor Domain; AID 504339, 2011; Potency, µM (series often up to 114 µM), for the others: at the highest dose activity change, negative = inhibition, hits mostly inhibitors; 390,000 compounds, 4.4% hits; AlphaScreen JMJD2A-Tudor / H3K4me3 peptide binding; also: potency is read from the fitted curve at half-maximal effect; % is scaled to controls: 0 for no effect and ±100 for the full control effect; nearly all actives have a fitted effect of over 50% in size
# BAZ2B inh: qHTS Assay for Inhibitors of BAZ2B. Bromodomain adjacent to zinc finger domain protein 2B (Homo sapiens), Q9UIF8. AlphaScreen BAZ2B-H3K14Ac peptide displacement. Potency, µM (top dose mostly 114 µM), for the others: top-dose activity change, negative = inhibition, hits mostly inhibitors. 360,000 compounds, 4.4% hits; also: potency is read from the fitted curve at half-maximal effect; % is scaled to controls: 0 for no effect and ±100 for the full control effect; nearly all actives have a fitted effect of over 60% in size
#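 AlphaScreen displacement: compounds (up to 110uM) incubated 30 min at room temperature with a preformed 50 nM BAZ2B/50 nM biotinylated H3K14Ac peptide complex in PBS pH 7.4 with Tween-20. Donor and acceptor beads at 10 ug/mL final added, 20 min light-protected before reading.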
# PI5P4Ka inh: qHTS for Inhibitors of phosphatidylinositol 5-phosphate 4-kinase (PI5P4K); Phosphatidylinositol 5-phosphate 4-kinase type-2 alpha (Homo sapiens), P48426; PI5P4Kalpha enzyme, ADP-Glo luminescence, 60 min; active compounds read low; max response, %; 330,000 compounds, 1.2% hits; AID 652105, 2013; active = max response of -50% or lower; inconclusive = between -30% and -50%; inactive = -30% or higher; also: value at the top dose of about 77 µM; % is scaled to controls: 0 for no effect and ±100 for the full control effect
#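 ADP-Glo luminescence end-point after a 60 min room-temperature kinase reaction. PI5P4Kalpha and substrate in HEPES pH 7.4 buffer with EGTA, 0.1% CHAPS and 5% DMSO; ATP at 5 microM final.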
# An asterisk follows results filed as active; ? = inconclusive; nt = not tested or not shown; ! = not confirmed by another sample; [ ] = another dose, or the depositor's remark. In the library only some 12% were active in any assay of this set; here they are far more common. Unless noted, calls follow the shape of the dose curve; as a rule, active = well fitted curve in the direction sought with a large enough effect; inconclusive = small, poorly fitted or top-dose-only effect, or another doubt; inactive = no such curve, though single readings can be large; an effect the other way counts as inactive or inconclusive.
SMILES,PLK1 PBD inh,G9a inh,HP1b binding inh,JMJD2A Tudor,BAZ2B inh,PI5P4Ka inh
CCn1c(=S)[nH]c2cc(S(=O)(=O)N3CCCCC3)ccc21,27µM*,?,-22%,79µM*,4%,nt
NS(=O)(=O)c1cccc(NC(=O)COC(=O)c2cc(-c3ccc(Cl)cc3)nc3ccccc23)c1,0%,35µM*,11%,-19%,-19%,-8
CCOc1ccc(S(=O)(=O)N/N=C(\C)C2CCCCC2)cc1,-4%,15%[59 µM],31%,-11%,1%,2
CCOC(=O)c1cc(-c2ccc(C)cc2)n(CCC(=O)N2CCN(c3ccccn3)CC2)c1C,-3%,28µM*,?,35µM*,45µM*,-5
COc1cc(OC)c2ccc(=O)oc2c1C(CCN1CCOCC1)c1ccc2c(c1)OCO2 (centres undefined),-8%,-1%[59 µM],25%,?,nt,0
O=c1cc(CO)oc(CN2CCN(CCO)CC2)c1O,-8%,?,-2%,2.8µM*,-30%,-1
Cc1coc2c1c(C)cc1oc(=O)c(CC(=O)NCc3ccc(Cl)cc3)c(C)c12,nt,-1%[59 µM],39%,-8%,-3%,nt
CCCn1nc(C(=O)OCC(=O)Nc2ncc(Cl)c(C)c2Cl)c2ccccc2c1=O,-19%,?,-1%,-14%,-17%,-6
C=CCNc1nc(-c2cc3ccccc3o2)cs1,-19%,11µM*,-10%,-22%,?,-1
COc1ccc(OC)c(-n2c3c(cc(-c4nc(-c5ccc(Cl)cc5)cs4)c2=O)C(=O)CC(C)(C)C3)c1,nt,8%[59 µM],65%,28%,9%,nt
COc1ccc(C(=O)N(Cc2cccs2)Cc2cccs2)c(O)c1,nt,nt,nt,-28%,nt,nt
CCOc1ncccc1C(=O)Nc1ccc(OC)c(S(=O)(=O)N2CCCCC2)c1,3%,6%,36%,4%,0%,-5
O=C1COc2ccc(-c3csc(NCC4CCCO4)n3)cc2N1 (centres undefined),-12%,?,0%,-33%,-36%,-3
CCOC(=O)c1scc(-c2ccccc2)c1S(=O)(=O)Nc1ccccc1OC,nt,14µM*,-20%,-24%,?,nt
CCN(CC)S(=O)(=O)c1cc(NC(=O)C(C)N2CCc3ccccc32)ccc1C (centres undefined),2%,25µM*,-13%,?,nt,9
CC(C)(C)NC(=O)C(=O)NCCC1=CCCCC1,21µM*,21%,?,-31%[57.1 µM],-7%,7
CCN1C(=O)/C(=C/c2cn(-c3ccccc3)nc2-c2cccnc2)SC1=S,19%,nt,1%,-26%,nt,1
COC(=O)CCC(=O)OC1(C)C(=O)C2=CN(c3ccccc3)C(c3ccc(OC)cc3)=CC2=C(Br)C1=O (centres undefined),?,nt,-17%,?,nt,?
Oc1ccc(NCc2cccs2)cc1,-24%,40µM*,?,-33%,?,1
Cc1ccccc1NCc1ccc([N+](=O)[O-])s1,-4%,nt,?,?,50µM*,-5
CC(=O)N(C)c1ccc(N=Cc2c(O)ccc3ccccc23)cc1,-13%,4µM*,17%,?,-29%,1
CCc1nc2sc3c(=O)[nH]cnc3c2c2c1CSC(C)(C)C2,27µM*,2.2µM*,16%,-33%,?,?
COc1ccc(C(=O)CNC2=NCCC2)cc1,-2%,-31%,48%,5%,nt,1
Fc1ccccc1NC(=S)NCCc1ccccc1,3µM*,15%[59 µM],76%,-21%[11.4 µM],-1%,?
Cc1ccc(N2C(=O)C3C4C=CC(CNC(=S)N5CCN(c6cccc(C)c6)C(C)C5)(O4)C3C2=O)cc1 (centres undefined),-13%,2µM*,25µM*,18µM*,-2%,-4
COc1ccc(NC(=S)NCc2ccco2)cc1,-5%,nt,24%,-10%,-31%,-6
